Source: PubChem BioAssay (NCI)
About 83,000 compounds went through this panel and 20% of them were active in at least one assay; those are over-represented in the sample as a whole.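 Assay: single dose, 48 h. Readout: percent growth (0 = no net growth; negative = cell death). Active: <10.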 Values without a mark were called inactive. Calls of active or inactive are those of the source.

What follows are compounds tested on ACHN renal (assay: NCI-60 one-dose screen, 48 h (100 = growth as untreated, 0 = no growth, -100 = all killed)). Conditions: 10 µM.
Protocol: Growth inhibition of the ACHN human tumor cell line is measured as a screen for anti-cancer activity. Cells are grown in 96 well plates and exposed to the test compound for 48 hours. Compounds are tested at a single concentration, which is 10^-5 M for most compounds. The reported endpoint is percent growth (GI% or GIPRCNT), where numbers from 0 - 100% represent growth inhibition, and numbers from -100% - 0 represent cell death. For example, a value of 40 represents 60% growth inhibition. A value of 0 means no net growth occurred over the course of the experiment. A value of -40 indicates 40% of cells at the beginning of the experiment died by the end of the experiment. A value of -100 means all cells are dead at the end of the experiment.
NCI-60 Human Tumor Cell Lines Screen was performed using the standard one-dose NCI protocol, which is described in more detail at https://dtp.cancer.gov/discovery_development/nci-60/default.htm.
Compounds with GIPRCNT values below 10 were considered active. Activity score was based on GIPRCNT using the following formula: […]
Score is 0 for GIPRCNT values of 100 or above, 50 for GIPRCNT values of 0, and 100 for GIPRCNT values of -100.

First: CC(C)(C)c1cc(/C=C2\S/C(=N/c3ncn[nH]3)NC2=O)cc(C(C)(C)C)c1O
Second: Cc1ccc2c(c1)C(=O)/C(=C/c1c[nH]c3ccccc13)S2
The growth of the first is lower: 18.2% for the first, 58.2% for the second.

Going from `COc1ccc(C(=O)COc2ccc(NC(=O)Nc3ccc(Cl)c(C(F)(F)F)c3)cc2)cc1` to `Cc1ccc(COc2ccc(NC(=O)Nc3ccc(Cl)c(C(F)(F)F)c3)cc2)cc1`, the growth rises from 17.9% to 56.8%.

First: O=C(Nc1ccc(Oc2ncnc3scc(Nc4n[nH]c(=S)s4)c23)cc1)C1(C(=O)Nc2cccc(C(F)(F)F)c2)CC1
Second: O=C(Nc1ccc(OCc2ccc(F)cc2)cc1)Nc1ccc(Cl)c(C(F)(F)F)c1
The growth of the first is higher: 95.6% for the first, 14.6% for the second.

First: CC1(C)CC[C@]2(C(=O)O)CC[C@]3(C)C(=CCC4[C@@]5(C)C[C@@H](O)[C@@H]6OC(c7cccc(F)c7)OC[C@@]6(C)C5CC[C@]43C)C2C1 (stereo not given in full)
Second: COc1ccc(C2OC[C@@]3(C)C4CC[C@]5(C)C(CC=C6C7CC(C)(C)CC[C@]7(C(=O)O)CC[C@]65C)[C@@]4(C)C[C@@H](O)[C@@H]3O2)cc1 (stereo not given in full)
The growth of the first is lower: 17.6% for the first, 56.8% for the second.

Compared with `COc1ccc(NCc2cn(-c3ccc(C(=O)O)cc3)nc2-c2ccc(F)cc2)cc1C(F)(F)F`, `COc1ccc(C(=O)COc2ccc(NC(=O)Nc3ccccc3)cc2)cc1` is higher in growth: 43.1% for the first, 98% for the second.

First: COc1ccc(C2c3sc4ccc(C)cc4c3Oc3nc[nH]c(=O)c32)cc1 (stereo not given)
Second: Cc1ccc2sc3c(c2c1)Oc1nc[nH]c(=O)c1C3c1cccc(F)c1 (stereo not given)
The growth of the first is higher: 106% for the first, 97% for the second.

First: COc1cc2oc(-c3cccc(C(=O)Nc4ccc(Cl)cc4)c3)cc(=O)c2c(OCCNC(=O)[C@@H](N)CO)c1OC
Second: O=C(CSc1nc2ccccc2c(=O)n1-c1ccc(Cl)cc1)Nc1ccc(-c2nc3ccc([N+](=O)[O-])cc3[nH]2)cc1
The growth of the first is higher: 99.4% for the first, 45.5% for the second.

First: CCOc1ccc(/C=N/NC(=O)Cn2nc(Cc3ccc(OC)cc3)c3onc(C)c3c2=O)cc1
Second: CCOC(=O)c1ccc(NC(=O)CSC(CC(=O)c2sc(Nc3ccccn3)nc2C)c2ccccc2F)cc1 (stereo not given)
The growth of the first is higher: 13.1% for the first, 12.1% for the second.

Compared with `Cn1cc(-c2nnc(N)nc2-c2c[nH]c3ccccc23)c2cc(Br)cnc21`, `Cn1cc(-c2nc(N)nnc2-c2c[nH]c3ccccc23)c2cc(Br)cnc21` is lower in growth: 39.7% for the first, 19.2% for the second.

Compared with `CCOC(=O)C1=C(N)N(c2ccc(C)cc2)C2=C(C(=O)CC(C)(C)C2)C1c1ccccc1Br` (stereo not given), `CC1(C)CC(=O)C2=C(C1)N(Cc1ccc(C(=O)O)cc1)C1=C(C(=O)CC(C)(C)C1)C2c1ccc(Cl)cc1` is higher in growth: 85.9% for the first, 116% for the second.

Compared with `COc1ccc(C2c3sc4ccc(C)cc4c3Oc3nc(N)nc(N)c32)cc1` (stereo not given), `COc1cc(-c2nc3ccc(C)cc3[nH]2)ccc1OCc1nnc(-c2ccccc2Br)o1` is lower in growth: 94.4% for the first, 76.6% for the second.

Compared with `O=C1NC(=S)S/C1=C\c1cn(-c2ccccc2)nc1-c1ccc([N+](=O)[O-])cc1`, `O=[N+]([O-])c1cccc(-c2nnc3c(/C=C/c4ccccc4O)nc4ccccc4n23)c1` is higher in growth: 12.6% for the first, 35.8% for the second.

Compared with `Cn1cc(-c2nnc(N)nc2-c2c[nH]c3ccc(F)cc23)c2cc(Br)cnc21`, `COc1ccccc1-n1cc(C#N)c(N)c1C(=O)c1ccc(Cl)cc1Cl` is higher in growth: 47% for the first, 48.3% for the second.

First: O=C1NC2C=CC=CC2/C1=C1/SC(=S)N(C2CC(=O)N(c3ccc(Br)cc3)C2=O)C1=O (stereo not given)
Second: Cc1ccc(S(=O)(=O)N2CCN(S(=O)(=O)c3oc(-c4ccccc4)nc3C#N)CC2)cc1
The growth of the first is higher: 94.1% for the first, 69.4% for the second.

Compared with `C#CCOc1cc(N(CC)CC)ccc1C(C(=O)NC(C)(C)C)N(C(=O)C1CCc2cc(F)ccc2O1)c1ccc(F)cc1F` (stereo not given), `COc1cc(C2CC(c3ccccc3)=Nc3c(N)nc(N)nc3N2)ccc1Oc1nc(NCCO)nc(N2CCOCC2)n1` (stereo not given) is higher in growth: 24.7% for the first, 103% for the second.

In the case of `COc1ccc(Cc2nn(CC(=O)N/N=C/c3ccc(Br)cc3)c(=O)c3c(C)noc23)cc1`, the growth was 5.6% (active).
`O=C(CN1CCN(c2ncnc3c2cnn3-c2ccccc2)CC1)Nc1ccc(Cl)cc1` was tested, and the growth was -80.7% (active).
With `O=C(c1ccccc1)c1ccc2nc(-c3ccccc3Br)[nH]c2c1` the growth was -98.2% (active).
In the case of `C#C[C@]1(O)CC[C@H]2[C@@H]3CC=C4c5sc(Nc6cc(C)cc(C)n6)nc5CC[C@]4(C)[C@H]3CC[C@@]21C`, the growth was 7.43% (active).
`Cn1cc(-c2cc3nc(-c4c[nH]c5ccccc45)cc(N)n3n2)c2cc(Cl)ccc21` was tested, and the growth was -100% (active).
For `COc1cc2oc(-c3cccc(C(=O)Nc4ccc(Cl)cc4)c3)cc(=O)c2c(OCCN)c1OC`, the growth was -92.5% (active).
In the case of `Cc1ccc(-c2nc(C#N)c(S(=O)(=O)N3CCN(S(C)(=O)=O)CC3)o2)cc1`, the growth was -97.9% (active).
For `O=C(CN1CCN(c2ncnc3c2cnn3-c2ccccc2)CC1)Nc1ccc(Br)cc1`, the growth was -88.1% (active).
`CCn1c(SCC(=O)Nc2ccc(-c3nc4ccccc4[nH]3)cc2)nc2ccccc2c1=O` was tested, and the growth was -86.4% (active).
In the case of `C#C[C@]1(O)CC[C@H]2[C@@H]3CC=C4c5sc(Nc6ccc(C(F)(F)F)cn6)nc5CC[C@]4(C)[C@H]3CC[C@@]21C`, the growth was 0.62% (active).
